Sampled rows, rich in hits. Any-hit rate of the full collection: about 22%.
E-sel TNF inh: TNF alpha driven E-selectin expression inhibition | HUVEC TNFa-induced E-selectin immunofluorescence, high content | inhibition, % at 2 µM | 0.71% of 120,000 active;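 active = inhibition above the batch mean plus 3 SD, and confirmed as a hit on visual image review, cut at about 43% in these data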;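 note: 0% = TNF-stimulated DMSO wells and 100% = unstimulated control wells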
CYP2C9 inh: blocks human cytochrome P450 2C9; inhibition, % at 5 µM; 20% of 96,000 active; CYP2C9 Supersomes, luciferin-H conversion, luminescence; P11712;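 active = blocking of liver enzyme CYP2C9 beyond about 50% at 5 µM, limit read from the data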
CYP2C19 inh: blocks human cytochrome P450 2C19. P33261. CYP2C19 Supersomes, luciferin-H EGE luminescence, 30 min. inhibition, % at 5 µM. 21% of 96,000 active. AID 778;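 active = CYP2C19 inhibition above a set limit at 5 µM in the primary screen, cut at about 50% in these data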;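 note: plate controls were negative control wells for no effect and 2.5 mM tranylcypromine positive control for full effect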
Target sequence (P33261 whole entry, looked up): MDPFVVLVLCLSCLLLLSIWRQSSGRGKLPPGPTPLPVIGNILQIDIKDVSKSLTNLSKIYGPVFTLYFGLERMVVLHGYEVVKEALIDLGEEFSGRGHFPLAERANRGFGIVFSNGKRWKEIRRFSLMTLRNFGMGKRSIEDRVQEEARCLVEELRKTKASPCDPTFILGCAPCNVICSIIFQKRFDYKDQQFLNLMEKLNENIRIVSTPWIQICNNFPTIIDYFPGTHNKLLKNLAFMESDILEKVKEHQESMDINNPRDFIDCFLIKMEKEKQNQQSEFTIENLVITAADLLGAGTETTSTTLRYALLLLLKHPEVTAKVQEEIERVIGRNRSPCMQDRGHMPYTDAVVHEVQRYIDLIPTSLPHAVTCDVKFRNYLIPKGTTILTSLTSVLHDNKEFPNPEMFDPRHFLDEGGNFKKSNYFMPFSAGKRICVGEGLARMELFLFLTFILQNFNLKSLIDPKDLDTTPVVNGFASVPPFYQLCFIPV
CYP2C9 act: activators of human CYP2C9; P11712; 1.4% of 96,000 active; recombinant CYP2C9, luciferin-H conversion, luminescence; active compounds read high; factor 1 = untreated enzyme, 0 = blocked; activation factor at 5 µM;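 active = activation factor of 2 or more for CYP2C9 at a 5 µM dose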;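 note: 0 = sulfaphenazole-blocked wells and 1 = vehicle-only wells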
CYP2C19 act: increases human CYP2C19 enzyme activity. P33261. recombinant CYP2C19, luciferin-H EGE luminescence; active compounds read high; 0 = fully inhibited enzyme, 1 = untreated enzyme. activation factor at 5 µM. 96,000 tested, under 10 active;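 active = activation factor of at least 2 at 5 µM in the primary screen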;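 note: 0 = wells with 2.5 mM tranylcypromine and 1 = vehicle-only wells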
cytoskel mod: cytoskeleton assembly modification; HUVEC TNFa F-actin phalloidin imaging, high content; 0.18% of 91,000 active; AID 836; inhibition, % at 2 µM;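 active = inhibition above the batch mean plus 3 SD and confirmed as a hit by visual image inspection, cut at about 30% in these data, passing the limit was not always enough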
Numbers without * were called inactive; . = no result shown.

SMILES	E-sel TNF inh	CYP2C9 inh	CYP2C19 inh	CYP2C9 act	CYP2C19 act	cytoskel mod
O=C(COC(=O)c1cnccn1)c1ccc(Br)cc1	2	2	12	1	0.9	-21
CCCCCCn1c(=O)c(F)cn(Cc2ccc(OC)c([N+](=O)[O-])c2)c1=O	-10	60*	30	0.4	0.7	27
CCCC1COC(Cn2cncn2)(c2ccc(C)cc2)O1 (stereo not given)	.	49	58*	0.5	0.4	.
CC1(C)Cc2c(c(-c3ccccc3)nc3[nH][nH]c(=O)c23)CO1	6	3	57*	1	0.4	.
O=C1Nc2ccc(S(=O)(=O)NCc3ccccn3)c3cccc1c23	7	11	34	0.9	0.7	2
O=C(CCNS(=O)(=O)c1ccc(Br)s1)Nc1ccc(Cl)cc1	0	-100	42	2*	0.6	12
CCOC(=O)c1c(C)[nH]c(C(=O)OCC(=O)N(C)C2CCS(=O)(=O)C2)c1C (stereo not given)	7	-4	-7	1	1.1	-4
CC(C)Nc1oc(Cc2cccc3ccccc23)nc1C#N	.	56*	99*	0.4	0	-38
CC(=O)SC(C)CC(=O)Nc1ccccc1 (stereo not given)	.	21	71*	0.8	0.3	.
O=C(c1sc2ccccc2c1Cl)N1CCN(c2ccc(F)cc2)CC1	-54	-126	82*	2.3*	0.2	-14
O=C(OCc1ccccc1)C1CCCN1C(=O)c1cccs1 (stereo not given)	-18	2	72*	1	0.3	-6
Cc1cc(C)c2oc(-c3ccc(C)c(NC(=S)NC(=O)/C=C/c4ccco4)c3)nc2c1	-24	45	97*	0.5	0	25
CCN(CC)CC(C)OC(=O)COc1ccc(OC)cc1 (stereo not given)	-8	.	.	.	.	-1
Cc1c(Cl)cccc1NC(=O)c1cc(-c2ccccc2O)n[nH]1	-7	-168	17	2.7*	0.8	-5
COc1cccc(NC(=O)Cn2c(SCC(=O)N3CCOCC3)nc3ccccc32)c1	.	80*	71*	0.2	0.3	-15
CCOC(=O)c1sc(NC(=O)CN2CCCC2)c(C(=O)OCC)c1C	8	16	4	0.8	1	-35
CC1(C)Cc2ccccc2-c2c1c(=O)n(-c1ccccc1)c1nnnn21	11	.	.	.	.	-2
CCOCCn1c(CN2CCN(CC)CC2)nc2c1c(=O)n(C)c(=O)n2C	14	.	.	.	.	.
COc1ccccc1NC(=O)C1=C(C)Nc2nc(CCCO)nn2C1c1ccc2c(c1)OCO2 (stereo not given)	12	59*	40	0.4	0.6	7
Cn1nc(-c2ccc(OCC(=O)Nc3ccccc3)cc2)c2ccccc2c1=O	21	68*	81*	0.3	0.2	2
O=C(c1ccc(Cl)cc1)N1CCCOC1	-15	-8	12	1.1	0.9	.
CCc1cc2c(SCC(=O)c3ccccc3)ncnc2s1	10	.	.	.	.	-13
Cc1cc(C)n(C(=O)COc2ccc(Cl)cc2Cl)n1	-12	.	.	.	.	-9
CCCN(CCC)C1CC(=O)N(Cc2ccccc2)C1=O (stereo not given)	.	12	85*	0.9	0.2	.
CCCN1C(=O)C(Cc2nc3ccccc3c(=O)n2C)c2ccccc21 (stereo not given)	12	28	48	0.7	0.5	1
SMILES	E-sel TNF inh	CYP2C9 inh	CYP2C19 inh	CYP2C9 act	CYP2C19 act	cytoskel mod
Cc1cc(S(=O)(=O)Nc2cccnc2)c(C)s1	-7	24	42	0.8	0.6	15
O=C(O)c1cc(NCc2cccs2)ccc1N1CCOCC1	-10	-1	-2	1	1	20
CCOC(=O)C1=C(c2ccccc2)Nc2ncnn2C1c1cc(OC)ccc1OC (stereo not given)	-3	39	33	0.6	0.7	.
COCCNC(=O)C(c1ccc(F)cc1)N(CC1CCCO1)C(=O)CCC(=O)Nc1ccccn1 (stereo not given)	69*	-15	-14	1.1	1.1	-1
Cc1ccc(C(=O)N/C(=C\c2ccc(Cl)cc2)C(=O)NCCCN2CCOCC2)cc1	-3	.	.	.	.	.
CS(=O)(=O)Nc1ccc(Cc2ccc(NS(C)(=O)=O)cc2)cc1	-12	52*	26	0.5	0.7	-3
Cc1ccc(S(=O)(=O)n2nc(-c3cccnc3)nc2N)cc1	-64	5	7	1	0.9	.
O=C(CSc1nnc(Cn2nnc(-c3ccccc3)n2)n1-c1ccccc1)Nc1ccccc1	-7	29	21	0.7	0.8	-9
CCCCn1c(N)c(Sc2ccc(C)cc2)c(=O)[nH]c1=O	-31	41	53*	0.6	0.5	.
COc1ccc(NC(=O)CSc2nnc(-c3ccccc3C)n2N)cc1	.	74*	58*	0.3	0.4	-14
CC(NC(=O)c1cc2ccccc2o1)c1cccs1 (stereo not given)	-23	69*	82*	0.3	0.2	-19
Cc1cccc(NC(=O)C2CC(=O)OC23CCCCC3)c1 (stereo not given)	0	7	76*	0.9	0.2	1

Source: PubChem BioAssay
